Results filed as inconclusive are left out. Active and inactive are the calls of the source. The call rests on the fitted dose curve; in most records, active means well fitted cell-killing curve with a large enough effect; inconclusive means small, poorly fitted or top-dose-only effect, or effect the other way; inactive means flat fitted curve, though single readings scatter.
What follows are compounds tested on PA-1 (assay: Primary qHTS to identify gynecologic anti-cancer compounds using libraries of approved drugs and bioactive compounds (AID 1345084; further: nearly all actives have a fitted effect of over 55% in size)). Settings: Gynecologic cancer cell panel viability, ATPlite luminescence, 48 h; series mostly up to 57.5 µM.
How it was run: (§1)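 In this quantitative HTS, cell killing is estimated from loss of ATP-dependent luciferase light. Cells see five compound concentrations over a 48 h exposure.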
In the case of `Cc1cnc(Nc2ccc(F)cc2Cl)nc1-c1c[nH]c(C(=O)N[C@H](CO)c2cccc(Cl)c2)c1`, the Potency is reported as 31.6 µM (active).
In the case of `COc1cc2c(cc1-c1c(C)noc1C)ncc1[nH]c(=O)n([C@H](C)c3ccccn3)c12`, the Potency is reported as “inactive”.
In the case of `CCS(=O)(=O)c1cccc(-c2cc(C(=O)NC3CCN(C)CC3)c(C)c3[nH]c4ncc(C)cc4c23)c1`, the Potency is reported as 1.26 µM (active).
With `c1ccc2c(CCNc3ccc(Nc4ccncc4)cc3)c[nH]c2c1` the Potency was 10 µM (active).
In the case of `CC1COC2(CCN(c3nc(=O)c4cc(C(F)(F)F)cc([N+](=O)[O-])c4s3)CC2)O1` (stereo not drawn), the Potency is reported as “inactive”.
In the case of `CC[C@@H]1C(=O)N(C)c2cnc(Nc3ccc(C(=O)NC4CCC(N5CCN(CC6CC6)CC5)CC4)cc3OC)nc2N1C(C)C` (stereo partly drawn), the Potency is reported as 0.251 µM (active).
`CCCCOc1c(C(=O)c2c(F)cc(C)cc2F)cnc2n[nH]cc12` was tested, and the Potency was 7.94 µM (active).
For `Nc1nc(Nc2ccc(S(N)(=O)=O)cc2)nn1C(=O)c1c(F)cccc1F`, the Potency was 28.2 µM (active).
For `C=CCn1c(=O)c2cnc(Nc3ccc(N4CCN(C)CC4)cc3)nc2n1-c1cccc(C(C)(C)O)n1`, the Potency was 1.58 µM (active).
`Cc1cc(N2CCOCC2)cc2[nH]c(-c3c(NC[C@@H](O)c4cccc(Cl)c4)cc[nH]c3=O)nc12` was tested, and the Potency was 14.1 µM (active).
`Nc1ccccc1NC(=O)c1ccc(CNc2nccc(-c3cccnc3)n2)cc1` was tested, and the Potency was 0.708 µM (active).
For `COc1cc2nccc(Oc3ccc(NC(=O)C4(C(=O)Nc5ccc(F)cc5)CC4)cc3)c2cc1OC`, the Potency was 7.94 µM (active).
In the case of `COCCOc1ccc2c(c1)ncn2-c1ccc2cccc(N3CCC(N)CC3)c2n1`, the Potency is reported as 7.94 µM (active).
For `CNC(=O)c1nn(C)c2c1C(C)(C)Cc1cnc(Nc3ccc(N4CCN(C)CC4)cc3)nc1-2`, the Potency was 2.24 µM (active).
In the case of `CC(=O)Nc1nc(C)c(-c2ccc(Cl)c(S(=O)(=O)NCCO)c2)s1`, the Potency is reported as 15.8 µM (active).

Each compound was assayed on SKOV3 in the same assay as above. Settings: Gynecologic cancer cell panel viability, ATPlite luminescence, 48 h; series mostly up to 57.5 µM.
How it was run: as §1
`CNc1nccc(-c2cccnc2Oc2cc(C(=O)Nc3cccc(C(F)(F)F)c3)ccc2C)n1` was tested, and the Potency was 28.2 µM (active).
`CCS(=O)(=O)c1cccc(-c2cc(C(=O)NC3CCN(C)CC3)c(C)c3[nH]c4ncc(C)cc4c23)c1` was tested, and the Potency was 5.62 µM (active).
For `COc1cc(C(=O)N2CCC(N3CCN(C)CC3)CC2)ccc1Nc1ncc2c(n1)N(C)c1ccccc1C(=O)N2C`, the Potency was 8.91 µM (active).
For `CC1COC2(CCN(c3nc(=O)c4cc(C(F)(F)F)cc([N+](=O)[O-])c4s3)CC2)O1` (stereo not drawn), the Potency was “inactive”.
With `CCOC(=O)C1=C(C)NC2=C(C(=O)CC(C)(C)C2)C1c1ccc(-c2ccccc2)cc1` (stereo not drawn) the Potency was 10 µM (active).
`COC(=O)c1ccc2c(C(=Nc3ccc(N(C)C(=O)CN4CCN(C)CC4)cc3)c3ccccc3)c(O)[nH]c2c1` was tested, and the Potency was “inactive”.
`Cc1nc2ccc(CN(C)c3ccc(C(=O)N[C@@H](CCC(=O)O)C(=O)O)s3)cc2c(=O)[nH]1` was tested, and the Potency was “inactive”.
`CCCCOc1c(C(=O)c2c(F)cc(C)cc2F)cnc2n[nH]cc12` was tested, and the Potency was “inactive”.
`C[C@@H]1COC(Nc2ccc3ncnc(Nc4ccc(OCc5nccs5)c(Cl)c4)c3c2)=N1` was tested, and the Potency was 14.1 µM (active).
With `Nc1nc(Nc2ccc(S(N)(=O)=O)cc2)nn1C(=O)c1c(F)cccc1F` the Potency was “inactive”.
In the case of `C=CCn1c(=O)c2cnc(Nc3ccc(N4CCN(C)CC4)cc3)nc2n1-c1cccc(C(C)(C)O)n1`, the Potency is reported as 0.447 µM (active).
`Cn1cc(-c2[nH]c3cc(NC(=O)[C@H](N)C4CCCCC4)cc4c3c2C=NNC4=O)cn1` was tested, and the Potency was 7.08 µM (active).
In the case of `Cc1cc(N2CCOCC2)cc2[nH]c(-c3c(NC[C@@H](O)c4cccc(Cl)c4)cc[nH]c3=O)nc12`, the Potency is reported as 14.1 µM (active).
For `Nc1ccccc1NC(=O)c1ccc(CNc2nccc(-c3cccnc3)n2)cc1`, the Potency was 3.98 µM (active).
In the case of `Nc1cccc(-c2cc3c(Oc4cccc(O)c4)ncnc3[nH]2)c1`, the Potency is reported as 3.98 µM (active).
In the case of `Cn1c2ccccc2c2c3c(c4c5ccccc5n(CCC#N)c4c21)CNC3=O`, the Potency is reported as 17.8 µM (active).
In the case of `COc1cc(-c2nn(C3CCC(N4CCN(C(C)=O)CC4)CC3)c3ncnc(N)c23)ccc1NC(=O)c1cc2ccccc2n1C` (stereo not drawn), the Potency is reported as “inactive”.
In the case of `CC(=O)Nc1nc(C)c(-c2ccc(Cl)c(S(=O)(=O)NCCO)c2)s1`, the Potency is reported as 11.2 µM (active).

These compounds were tested on Tov-21-G in the same assay as above. Settings: Gynecologic cancer cell panel viability, ATPlite luminescence, 48 h; series mostly up to 57.5 µM.
How it was run: as §1
`COC(=O)C1=C(C)NC(C)=C(C(=O)OCCN2CCN(C(c3ccccc3)c3ccccc3)CC2)C1c1cccc([N+](=O)[O-])c1` (stereo not drawn) was tested, and the Potency was “inactive”.
With `Cc1cnc(Nc2ccc(F)cc2Cl)nc1-c1c[nH]c(C(=O)N[C@H](CO)c2cccc(Cl)c2)c1` the Potency was 28.2 µM (active).
With `CNc1nccc(-c2cccnc2Oc2cc(C(=O)Nc3cccc(C(F)(F)F)c3)ccc2C)n1` the Potency was 28.2 µM (active).
With `c1ccc2c(CCNc3ccc(Nc4ccncc4)cc3)c[nH]c2c1` the Potency was “inactive”.
`Cc1c(NC(=O)OC[C@@H]2COCCN2)cn2ncnc(Nc3ccc4c(cnn4Cc4cccc(F)c4)c3)c12` was tested, and the Potency was “inactive”.
`Cc1c(C)n(Cc2ccc(-c3ccccc3C(=O)O)cc2)c2ccc(C(=O)N[C@@H](C)c3ccc([N+](=O)[O-])cc3)cc12` was tested, and the Potency was “inactive”.
`CS(=O)(=O)c1ccc(-c2cnc(N)c(C(=O)Nc3ccccc3)n2)cc1` was tested, and the Potency was 8.91 µM (active).
In the case of `CCc1c2c(nc3ccc(O)cc13)-c1cc3c(c(=O)n1C2)COC(=O)[C@]3(O)CC`, the Potency is reported as 3.16 µM (active).
For `C=CCn1c(=O)c2cnc(Nc3ccc(N4CCN(C)CC4)cc3)nc2n1-c1cccc(C(C)(C)O)n1`, the Potency was 0.631 µM (active).
For `Cn1cc(-c2[nH]c3cc(NC(=O)[C@H](N)C4CCCCC4)cc4c3c2C=NNC4=O)cn1`, the Potency was 10 µM (active).
`Cc1ccc(C(N)=O)cc1Nc1nccc(-c2cn(C(C)C)c3cnccc23)n1` was tested, and the Potency was 14.1 µM (active).
`Nc1ccccc1NC(=O)c1ccc(CNc2nccc(-c3cccnc3)n2)cc1` was tested, and the Potency was 2.82 µM (active).
In the case of `Cc1cc(Nc2cc(N3CCN(C)CC3)nc(Sc3ccc(NC(=O)C4CC4)cc3)n2)n[nH]1`, the Potency is reported as “inactive”.
With `O=C(O)c1ccc2c(c1)nc(Nc1cccc(Cl)c1)c1ccncc12` the Potency was 22.4 µM (active).
In the case of `CNC(=O)c1c(F)cccc1Nc1nc(Nc2cc3c(cc2OC)CCN3C(=O)CN(C)C)nc2[nH]ccc12`, the Potency is reported as “inactive”.

From PubChem BioAssay (NCATS)
Potency means the concentration at half of the fitted maximal effect.
